Screening results: PubChem, National Center for Advancing Translational Sciences (NCATS)
In the library only some 14% were active in any assay of this set; here they are far more common.
FBPA Giardia inh: inhibitors of Giardia lamblia fructose-1,6-bisphosphate aldolase. A8B2U2. 0.71% of 290,000 active. purified Giardia FBPA. Potency, µM (highest dose often 59.6 µM), inactives show at the top dose activity, negative = inhibition, usual class: inhibitors. AID 2451; note: potency is the fitted concentration of half-maximal effect; nearly all actives have a fitted effect of over 55% in size
Target sequence (A8B2U2 whole entry, looked up): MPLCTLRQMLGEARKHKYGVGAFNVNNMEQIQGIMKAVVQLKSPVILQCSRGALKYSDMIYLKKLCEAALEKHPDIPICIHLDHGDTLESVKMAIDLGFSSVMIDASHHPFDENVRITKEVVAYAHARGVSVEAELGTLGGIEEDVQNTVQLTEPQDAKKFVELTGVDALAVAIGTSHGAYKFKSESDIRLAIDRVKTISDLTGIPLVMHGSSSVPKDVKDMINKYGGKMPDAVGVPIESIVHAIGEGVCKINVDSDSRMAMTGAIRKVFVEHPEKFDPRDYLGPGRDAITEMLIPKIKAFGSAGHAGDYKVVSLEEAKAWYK
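Giardia FBPA (40 nM reagent) was preincubated 10 min at RT with compound (up to 57.5 uM final), then substrate plus GAPDH/TPI/NAD/arsenate coupling system with diaphorase/resazurin was added; resorufin fluorescence (525/598 nm) was read after 20 min.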
Sm TGR block: blocks Schistosoma mansoni thioredoxin glutathione reductase; Q962Y6; purified TGR, DTNB reduction, TNB absorbance 405 nm; Potency, µM (doses to about 114 µM), for inactives: top-dose activity change, negative = inhibition, most hits filed as inhibitors; 3% of 360,000 active; note: potency is the fitted concentration of half-maximal effect; nearly all actives have a fitted effect of over 60% in size
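TGR 20 nM + NADPH 100 uM (dispensed conc.), cpd preinc 15 min RT; start with NADPH (500 uM addition) then DTNB (15 mM addition). Kinetic TNB absorbance, 405 nm filter. Four-parameter Hill fit across titration.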
Pf growth 96h: inhibits malaria parasite growth, 96 h | 6.9% of 320,000 active | AID 504834 | P. falciparum luciferase reporter growth, 96 h | Potency, µM (top dose mostly 28.7 µM), for the others: top-dose activity change, negative = inhibition, most hits filed as inhibitors; note: potency is the fitted concentration of half-maximal effect
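Plates of compound plus infected erythrocytes (2% hematocrit, 0.05% parasitemia final) incubate 96 hours, 37 C, 5% CO2. Detection reagent added; reduced luminescence from the parasites' luciferase reporter flags inhibition.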
Pf growth 48h: inhibits P. falciparum growth in the first generation, 48 h | 5.9% of 310,000 active | AID 504832 | P. falciparum luciferase growth in erythrocytes, 48 h | Potency, µM (series often up to 28.7 µM), for the others: at the top dose activity change, negative = inhibition, most hits filed as inhibitors; note: potency is the fitted concentration of half-maximal effect
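Read-out is firefly luciferase luminescence from an integrated reporter in P. falciparum, so falling signal marks reduced parasite growth. Infected erythrocytes were at 2% hematocrit and 0.1% parasitemia (final) in Albumax-supplemented RPMI 1640.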
HCMV antiviral: inhibitors of human cytomegalovirus; AID 1259415; activity change, negative = inhibition, % at 57.5 µM; HFF cells, HCMV-luciferase reporter, 72 h; active compounds read low; 4.5% of 410,000 active; in the data active = activity change below about -60%; inconclusive = no clear call, values can overlap the other calls; inactive = above about -39%
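Human foreskin fibroblasts infected with luciferase-reporter HCMV at MOI 1 PFU/cell, compounds at two doses. Luciferase measured 72 h post infection; normalized to buffer-only basal and Salinomycin (10uM) controls.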
* hit, by the source's call; ? = inconclusive; · = no result shown; ! = repeats disagree; [ ] = another dose, or the depositor's remark. Unless noted, calls come from the whole dose curve; as a rule, active = well fitted curve in the direction sought with a large enough effect; inconclusive = small, poorly fitted or top-dose-only effect, or another doubt; inactive = no such curve, though single readings can be large; an effect the other way counts as inactive or inconclusive. % is set by controls: 0 for no effect and ±100 for the full control effect.

SMILES	FBPA Giardia inh	Sm TGR block	Pf growth 96h	Pf growth 48h	HCMV antiviral
CCOC(=O)c1cccc(-c2ccc(C=O)o2)c1	-5%	50µM*	?	8%	54
CC1CCCC(C)N1/N=C/c1ccc(O)cc1 (centres undefined)	7%	-13%	2%	-26%	20
O=C(/C=C/c1ccccc1[N+](=O)[O-])N1CCN(c2ccc(F)cc2)CC1	-3%	·	56%	-8%	?
Nc1nc(C2CCOCC2)cs1	7%	-4%	12%	20%	35
O=C(NCCCN1CCOCC1)c1ccc2c(c1)N(Cc1ccccc1)C(=O)c1ccccc1S2=O (centres undefined)	·	5%	7%	?	7
CCCC(=O)N(c1ccc2oc3c(c2c1)CCCC3)S(=O)(=O)c1cc(C)ccc1C	·	7%	·	·	3
N#C/C(=C\c1ccc2c(c1)OCO2)C(N)=S	-18%	-8%	11%	30%	11
O=C1NC(=O)N(Cc2ccc(F)cc2)C(=O)/C1=C/c1cccs1	6%	?	-17%	18%	12
CC(=O)OCCn1c2nc(=O)[nH]c(=O)c-2nc2cc(C)c(C)cc21	?	-23%	?	?	-1
O=C1NC(=O)C(c2ccccc2)N1 (centres undefined)	·	·	·	·	-8
N#CC(C(=O)OC1CCCCC1)c1nc2ccccc2nc1N1CCOCC1 (centres undefined)	6%	-2%	31%[5.75 µM]	5%	-78*
Cn1nc(C(F)(F)F)c(-c2ccc(Br)cc2)c1NC(=O)Nc1ccc(F)cc1F	-1%	10%	-12%	?	-92*
COc1ccc(/C=C/C(=O)c2cc(F)ccc2OC(=O)c2ccccc2C)cc1OC	0%	-6%	-35%	?	-86*
CC(C)Nc1nc(NC2CCCC2)nc(N2CCOCC2)n1	·	0%	5.2µM*	?	-35
C#Cc1ccc(NC(=O)C2(C)CCN2C(=O)Cc2ccc(C(C)C)cc2)cc1 (centres undefined)	·	·	·	·	-82*
Cc1nc(N2CCOCC2)c2nc(-c3ccccc3)n(C(C)CN(C)C)c2n1 (centres undefined)	1%	·	·	·	·
CN1CCN(c2ccc(S(=O)(=O)N3CCOCC3)cc2NC(=O)COc2ccc(F)cc2Cl)CC1	·	2%	13µM*	?	-27
O=C(CN1CCC(n2nnc3cc(C(F)(F)F)ccc32)CC1)Nc1ccc2c(c1)OCCO2	0%	-2%	11%	12µM*	12
COCCn1c(SCC(=O)NC2CCCC2)nc2ccccc2c1=O	·	5%	-16%	17%	-100*
O=C(CSc1nnc(-c2ccc(Cl)cc2)n1Cc1ccco1)c1cccs1	13%	28µM*	?	?	60
CCOC(=O)CCCCC(=O)c1[nH]c(=O)[nH]c1CSCCO	0%	-16%	·	?	11
CC(Sc1nc(N2CCOCC2)c2c(c1C#N)CC(C)(C)OC2)C(=O)Nc1ccccc1 (centres undefined)	3%	-15%	·	13µM*	-33
CO[C@@]1(NC(=O)Cc2cccs2)C(=O)N2C(C(=O)O)=C(COC(N)=O)CS[C@@H]21	?	35µM*	-21%	-9%	·
N#C/C(=C\c1cc(Cl)cc(Cl)c1O)C(=O)NC1CCCCC1	-6%	?	?	?	19
CCn1c(COc2ccccc2)nnc1SCC(=O)NC1CCCCC1	6%	-35%	-16%	2.9µM*	-25
SMILES	FBPA Giardia inh	Sm TGR block	Pf growth 96h	Pf growth 48h	HCMV antiviral
Nc1cc(=O)[nH]c(=O)n1CCc1ccccc1	13%	-2%	?	?	37
Cn1c(N)c(-c2ccccc2)c2ccc([N+](=O)[O-])cc2c1=O	-11%	9%	1%	?	?
O=C(O)c1cccc(Cn2c(Cl)c(/C=N/NC(=O)c3ccccc3O)sc2=O)c1	13%	40µM*	-4%	43%	-21
COc1ccccc1NC(=O)c1ccc(NC(=O)CN2CCN(C(=O)c3ccco3)CC2)cc1	2%	-9%	?	-24%	-24
CC(=O)c1cccc(NC(=O)CCCN2C(=O)COc3ccc(C)cc32)c1	·	?	·	·	47
Cc1ccc(N/N=C(\C#N)C(=O)c2ccsc2)cc1	-18%	0%	90%	?	9
Cc1nnc2n(Cc3ccccc3)c(=O)c3c4c(sc3n12)CN(Cc1ccccc1)CC4	-12%	-1%	15%	?	·
O=C(Cn1cc2c(n1)CCCC2)NC1CCCCCC1	3%	7%	?	3%	7
Cc1cc(C)nc(NN=CC2=C(N3CCOCC3)/C(=C/c3ccc(Cl)cc3)CC2)n1	·	·	·	·	-32
O=C(Nc1ccc(-c2csc(Nc3ccccc3)n2)cc1)c1cccc(C(F)(F)F)c1	-9%	-3%	?	?	-81*
COc1ccc(-c2nc3ccccc3n2Cc2ccccc2)cc1	-6%	-2%	?	·	-2
COCCN1Cc2cccc(C(=O)Nc3ccc(C)cc3C)c2C1=O	·	6%	·	·	-20
CC1(C)NC(=O)N(CC(=O)Nc2cc(S(=O)(=O)N3CCOCC3)ccc2N2CCOCC2)C1=O	0%	-6%	7.4µM*	19%	·
Cc1cc(C)c(NC(=O)CS(=O)CC(=O)NC2CCCc3ccccc32)c(C)c1 (centres undefined)	2%	-22%	10µM*	-6%	42
O=C(Nc1nccs1)c1cncc(Br)c1	-4%	-17%	241%	208%	73
CCOC(=O)N=Nc1c(O)n(CC(=O)OC)c2ccccc12	-1%	9%	16%	24%	14
O=C1[C@H]2[C@@H](c3ccc(Cl)cc3)N3C(=O)N(c4cccc(Br)c4)C(=O)[C@@]3(Cc3ccc(Cl)cc3)[C@H]2C(=O)N1C1CCCCC1	-1%	-8%	12µM*	?	-23
CCCSc1ccc([C@H]2N[C@@](CC(C)C)(C(=O)OC)[C@H]3C(=O)N(C)C(=O)[C@@H]23)cc1	·	3%	?	?	?
CC(C)CNC(=O)C(=O)NCCC1CCCCN1S(=O)(=O)c1cccs1 (centres undefined)	·	0%	-6%	-12%	-14
COc1cc(OC)c(OC)cc1/C=C1\CCC/C(=C\c2cc(OC)c(OC)cc2OC)C1=O	-12%	-2%	-3%	?	-90*
CC1(C)CC(=O)C(N=Nc2ccc(S(=O)(=O)N3CCOCC3)cc2)=C(O)C1	-1%	40µM*	2%	9%	-23
COc1ccc(CC(=O)Nc2cccc(-c3csc(C)n3)c2)cc1	-2%	-28%	·	6%	-14
CC(C)N(Cc1nc(-c2ccc(Cl)cc2)no1)C(=O)C(c1ccccc1)c1ccccc1	-6%	-1%	8.3µM*	·	-26
NC(=O)NN=C1CCC(O)CC1CC(=O)O (centres undefined)	·	·	·	·	-22
O=C(CC1CCCCC1)NCc1ccccc1Cl	7%	1%	?	163%	48
O=c1c2cc(Br)ccc2nc(-c2ccccc2)n1O	12%	1%	-5%	·	-32
Cc1csc2ncnc(N3CCN(C(=S)Nc4ccc(F)cc4F)CC3)c12	-3%	2%	47%	18%	-77*
COc1ccc(/C=C/C(=O)C(C(N)=O)=C2SCCS2)cc1	4%	6%	-29%	-27%	-101*
CC1CCN(CCCNC(=O)c2cc(Sc3ccc(F)cc3)nc3ccccc23)CC1	·	-6%	·	·	-65*
O=C(NCC1OCCc2ccccc21)c1ccc(NC(=O)c2ccc(Cl)cc2)cc1 (centres undefined)	5%	1%	20%	?	-82*
